From PubChem BioAssay (NCI)
This is part of a sample that, as a whole, favours compounds with a hit. Of some 83,000 tested, about 20% had one in any assay.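 A percent growth of 40 corresponds to 60% growth inhibition; 0 means no net growth; -100 means all cells died. Active threshold: below 10.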 Unmarked numbers belong to inactive results. Activity calls are given as the source filed them.

The molecules below were run on EKVX NSCLC (assay: NCI-60 one-dose screen, 48 h (100 = growth as untreated, 0 = no growth, -100 = all killed)). Settings: 10 µM unless noted.
Procedure: Growth inhibition of the EKVX human Non-Small Cell Lung tumor cell line is measured as a screen for anti-cancer activity. Cells are grown in 96 well plates and exposed to the test compound for 48 hours. Compounds are tested at a single concentration, which is 10^-5 M for most compounds. The reported endpoint is percent growth (GI% or GIPRCNT), where numbers from 0 - 100% represent growth inhibition, and numbers from -100% - 0 represent cell death. For example, a value of 40 represents 60% growth inhibition. A value of 0 means no net growth occurred over the course of the experiment. A value of -40 indicates 40% of cells at the beginning of the experiment died by the end of the experiment. A value of -100 means all cells are dead at the end of the experiment.
NCI-60 Human Tumor Cell Lines Screen was performed using the standard one-dose NCI protocol, which is described in more detail at https://dtp.cancer.gov/discovery_development/nci-60/default.htm.
Compounds with GIPRCNT values below 10 were considered active. Activity score was based on GIPRCNT using the following formula: […]
Score is 0 for GIPRCNT values of 100 or above, 50 for GIPRCNT values of 0, and 100 for GIPRCNT values of -100.
`CC(=O)Oc1c(Cl)c(Cl)c(Cl)c(Cl)c1Cl` was tested, and the growth was 87.6%.
In the case of `COc1ccccc1/C=N\Nc1ccc([N+](=O)[O-])cn1`, the growth was 92.8%.
In the case of `O=S1(=O)NCCCN1CCNc1nccc(-c2c(-c3cccc(O)c3)nc3sccn23)n1`, the growth was 141%.
In the case of `Nc1cc(C(=O)O)cc(C(=O)O)c1`, the growth was 105%.
`CS(=O)(=O)c1ccc(C(=O)N2N=C(c3ccccc3)CC2c2ccc3c(c2)OCO3)cc1` (stereo not given) was tested, and the growth was 93.4%.
In the case of `CNC(=O)c1c(NC(=O)c2cccc(C(F)(F)F)c2)sc2c1CCC(=O)C2`, the growth was 4.31% (active).
In the case of `COc1ccc(C(=O)O)cc1.[Ag]`, the growth was 108%.
`Cc1cc(-c2ccccc2)on1` showed a growth of 103%.
With `CS(=O)(=O)c1ccc(C(=O)N/N=C/c2ccccc2Cl)cc1` the growth was 97%.
`N=C(N)c1ccc(NCCNc2ccc(C(=N)N)cc2)cc1` gave a growth of 102%.
`CCN(CC)Cc1cc(Nc2ccnc3ccc(OC)cc23)ccc1O` was tested, and the growth was 67.1%.
Molecule `COc1ccc(C2NC(=O)c3cc4c(cc3N2)OCO4)cc1` (stereo not given) has a growth of 58.1%.
Molecule `CC(C)c1cccc(C#N)c1` has a growth of 94%.
`Cc1nc(N)nc2c1CCC(Nc1ccccc1)S2` (stereo not given) gave a growth of 103%.
`COc1cccc(/C(C)=N/NC(=O)CSc2nc3ccccc3c(=O)n2CCc2ccc(S(N)(=O)=O)cc2)c1` gave a growth of 96.9%.
`COc1cc(OC)c2sc(-c3ccc(-n4cncc4-c4ccc(OC)c(N)c4)cc3)nc2c1` showed a growth of 64.5%.
With `CC1OC(n2c3ccccc3c3c4c(c5c6ccccc6[nH]c5c32)C(=O)N(CCN[C@H]2CCC[C@@H]2N)C4=O)CC(O)C1O` (stereo not given in full) the growth was 45.9%.
In the case of `NS(=O)(=O)c1ccc(CCn2c(SCC(=O)N/N=C/c3ccccc3O)nc3ccccc3c2=O)cc1`, the growth was 75.8%.
In the case of `O=C(Nc1cccc(Cl)c1)Nc1ccccc1Cl`, the growth was 72.1%.
`O/N=C/c1ccncc1` was tested, and the growth was 100%.
For `CN1CCCN(CCNc2nccc(-c3c(-c4cccc(O)c4)nc4sccn34)n2)S1(=O)=O`, the growth was 84.9%.
In the case of `COc1ccccc1-[n+]1cc(-c2ccc(-c3ccccc3)cc2)n2c1CCCCC2`, the growth was 9.1% (active).
Work on `CCOC(OCC)c1cnc2nc(NC(C)=O)[nH]c(=O)c2n1` yielded a growth of 109%.
`C=CCN1C(=O)/C(=c2\sc3n(c2=O)C2C(NN=3)N(CC)C(=O)N2CC)c2ccccc21` (stereo not given) showed a growth of 37.3%.
`CC(C)(C)[Si](C)(C)OC1[C@@H](O[Si](C)(C)C(C)(C)C)[C@@H](CNC(=O)NC(=O)NC(=O)CI)O[C@H]1n1cnc2c(NC(=O)Nc3ccccc3)ncnc21` (stereo not given in full) gave a growth of 56.5%.
Molecule `O=C(O)c1ccccc1Oc1cc(-c2ccco2)nc(OCCN2CCOCC2)n1` has a growth of 113%.
`C=C1C(=O)O[C@H]2[C@H]1CC/C(COC(=O)NCc1cccc(OC)c1)=C\CC[C@@]1(C)O[C@@H]21` gave a growth of 54.8%.
With `CCN(CC)c1ccc(/C=N/NC(=O)C[N+](C)(C)C)cc1` the growth was 94.2%.
`O=C(NO)c1ccc(CNc2cccc3nc(C4CC4)n(-c4ccccc4)c(=O)c23)cc1` showed a growth of 42.2%.
Molecule `CCOC(=O)C#Cc1c(C(=O)OCC)nnn1[C@@H]1O[C@H](COC(C)=O)[C@@H](OC(C)=O)[C@H]1OC(C)=O` has a growth of 103%.
`CCOC(=O)Cn1c(-c2nonc2NC(=O)c2ccccc2F)nc2ccccc21` was tested, and the growth was 71.1%.
`COc1cc([N+](=O)[O-])cc(OC)c1OC` showed a growth of 104%.
In the case of `CCCCCCCCCCCC1=NC(C)(C)CN1CCO`, the growth was 68.7%.
With `NC(=O)c1ccc[n+](Cc2ccccc2)c1` the growth was 94%.
In the case of `COc1cccc(-c2nc3sccn3c2-c2ccnc(NCCN3CCCNS3(=O)=O)n2)c1`, the growth was 110%.
Work on `COc1ccc(C(=O)OC2C(OC3C(O)COC(O[C@H]4C[C@H]5[C@@H]6CC=C7C[C@@H](O)CC[C@]7(C)[C@H]6CC[C@]5(C)[C@H]4[C@H](C)C(=O)CCC(C)C)C3OC(=O)C(C)C)OCC(O)C2O)cc1` (stereo not given in full) yielded a growth of 30.2%.
`C[C@@H]1N=C(c2ccc3ccccc3c2)Nc2nc3ccccn3c2C1=O` gave a growth of 75.6%.
For `CCN(CC)c1ccc(/C=N/N=C(N)N)cc1`, the growth was 76.5%.
In the case of `O=S(=O)(Nc1ccc2ccccc2c1)N1CCCCC1`, the growth was 81%.
In the case of `CN1C(=O)NC(Cc2c[nH]c3c(Cl)cccc23)C1=O` (stereo not given), the growth was 118%.
